# Substitutions are numbered along the chain they refer to.
# Tests used:
# Assay in all cases: yeast three-hybrid, YBZ-1, SC-Leu-His + 0.5 mM 3-AT, 4 days
# Conditions in all cases: tags: N-Gal4 AD-HA kept; label: inside an RPR1-promoter hybrid RNA with tandem MS2 sites; ssRNA
# PUM1 PUF domain R6-AWE = molecular target: T1, PUM1 PUF domain R6-AWE (Homo sapiens, UniProt Q14671 828-1176, N1043A;Y1044W;Q1047E)
# T1 sequence: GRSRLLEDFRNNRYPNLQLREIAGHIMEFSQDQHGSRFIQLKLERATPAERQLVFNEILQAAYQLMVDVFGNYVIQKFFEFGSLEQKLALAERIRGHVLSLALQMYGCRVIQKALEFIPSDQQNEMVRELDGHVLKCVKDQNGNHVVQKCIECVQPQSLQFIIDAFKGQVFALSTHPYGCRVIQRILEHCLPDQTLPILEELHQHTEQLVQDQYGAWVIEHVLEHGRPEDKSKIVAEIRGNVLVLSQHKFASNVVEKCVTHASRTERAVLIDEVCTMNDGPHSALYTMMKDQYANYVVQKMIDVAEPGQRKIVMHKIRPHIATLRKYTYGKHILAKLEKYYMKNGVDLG
# How it was run: (§1)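 Matching RNA elements and Pumilio-1 PUF domain libraries, randomized at the three base-contacting residues of every repeat, were co-expressed from a centromeric plasmid in strain YBZ-1 (LexA–MS2 coat fusion, HIS3 reporter). The repeat regions were PCR-amplified and Illumina-sequenced from cells grown four days on SC-Leu (input) or SC-Leu-His + 0.5 mM 3-AT (selection). The interaction score is the log change in variant frequency from input to selection. It is computed in log2, with a pseudocount of 1 for absent variants.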
# PUM1 PUF domain R6-TFK = molecular target: T2, PUM1 PUF domain R6-TFK (Homo sapiens, UniProt Q14671 828-1176, N1043T;Y1044F;Q1047K)
# T2 sequence: T1 sequence with A216T, W217F, E220K
# How it was run: as §1
# PUM1 PUF domain R3-EWL = PUM1 PUF domain R3-EWL (Homo sapiens, UniProt Q14671 828-1176, C935E;R936W;Q939L)
# How it was run: as §1
# PUM1 PUF domain R5-GIR = PUM1 PUF domain R5-GIR (Homo sapiens, UniProt Q14671 828-1176, C1007G;R1008I;Q1011R)
# How it was run: as §1
# PUM1 PUF domain R6-HFF = molecular target: T3, PUM1 PUF domain R6-HFF (Homo sapiens, UniProt Q14671 828-1176, N1043H;Y1044F;Q1047F)
# T3 sequence: T1 sequence with A216H, W217F, E220F
# How it was run: as §1
# PUM1 PUF domain R4-VLY = PUM1 PUF domain R4-VLY (Homo sapiens, UniProt Q14671 828-1176, N971V;H972L;Q975Y)
# How it was run: as §1
# PUM1 PUF domain R8-KHW = PUM1 PUF domain R8-KHW (Homo sapiens, UniProt Q14671 828-1176, N1122K;Y1123H;Q1126W)
# How it was run: as §1
# PUM1 PUF domain R4-PFV = PUM1 PUF domain R4-PFV (Homo sapiens, UniProt Q14671 828-1176, N971P;H972F;Q975V)
# Chain of PUM1 PUF domain R4-PFV (Q14671 828-1176 N971P/H972F/Q975V): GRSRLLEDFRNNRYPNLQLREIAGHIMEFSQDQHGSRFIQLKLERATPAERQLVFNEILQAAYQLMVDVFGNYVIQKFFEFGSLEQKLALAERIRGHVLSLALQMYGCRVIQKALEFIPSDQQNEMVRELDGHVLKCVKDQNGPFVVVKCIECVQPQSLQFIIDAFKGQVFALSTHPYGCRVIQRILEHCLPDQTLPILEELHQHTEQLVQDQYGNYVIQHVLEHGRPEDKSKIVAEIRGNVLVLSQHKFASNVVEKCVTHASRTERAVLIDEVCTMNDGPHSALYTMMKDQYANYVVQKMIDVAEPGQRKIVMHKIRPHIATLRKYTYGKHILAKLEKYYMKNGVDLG
# How it was run: as §1
# PUM1 PUF domain R1-YMR = PUM1 PUF domain R1-YMR (Homo sapiens, UniProt Q14671 828-1176, S863Y;R864M;Q867R)
# Chain of PUM1 PUF domain R1-YMR (Q14671 828-1176 S863Y/R864M/Q867R): as the sequence (Q14671 828-1176 N971P/H972F/Q975V) above, with S36Y, R37M, Q40R, P144N, F145H, V148Q counted along it
# How it was run: as §1
# PUM1 PUF domain R3-APA = PUM1 PUF domain R3-APA (Homo sapiens, UniProt Q14671 828-1176, C935A;R936P;Q939A)
# How it was run: as §1
# PUM1 PUF domain R5-IYG = PUM1 PUF domain R5-IYG (Homo sapiens, UniProt Q14671 828-1176, C1007I;R1008Y;Q1011G)
# How it was run: as §1
# PUM1 PUF domain R7-RKL = PUM1 PUF domain R7-RKL (Homo sapiens, UniProt Q14671 828-1176, S1079R;N1080K;E1083L)
# How it was run: as §1
# PUM1 PUF domain R1-HFK = PUM1 PUF domain R1-HFK (Homo sapiens, UniProt Q14671 828-1176, S863H;R864F;Q867K)
# How it was run: as §1
# PUM1 PUF domain R2-IWE = PUM1 PUF domain R2-IWE (Homo sapiens, UniProt Q14671 828-1176, N899I;Y900W;Q903E)
# How it was run: as §1
# PUM1 PUF domain R8-YYF = PUM1 PUF domain R8-YYF (Homo sapiens, UniProt Q14671 828-1176, N1122Y;Q1126F)
# How it was run: as §1
# PUM1 PUF domain R3-RRW = PUM1 PUF domain R3-RRW (Homo sapiens, UniProt Q14671 828-1176, C935R;Q939W)
# How it was run: as §1
# PUM1 PUF domain R3-EFA = PUM1 PUF domain R3-EFA (Homo sapiens, UniProt Q14671 828-1176, C935E;R936F;Q939A)
# How it was run: as §1
# PUM1 PUF domain R3-TSR = PUM1 PUF domain R3-TSR (Homo sapiens, UniProt Q14671 828-1176, C935T;R936S;Q939R)
# How it was run: as §1
# PUM1 PUF domain R3-SGE = PUM1 PUF domain R3-SGE (Homo sapiens, UniProt Q14671 828-1176, C935S;R936G;Q939E)
# How it was run: as §1
# PUM1 PUF domain R1-NLV = PUM1 PUF domain R1-NLV (Homo sapiens, UniProt Q14671 828-1176, S863N;R864L;Q867V)
# How it was run: as §1
sequence,measurement,setting,value
GGCUAGAACUAGUGGAUCCCCCGGCGCCCGGCGGCUCGAGCCCGGGUAAGUGGAAAUAGUCUGCAUGCCGCCGGGCGCCAUGCCUGCAGGUCGACUCUAGAAAACAUG,binding signal,PUM1 PUF domain R6-AWE,4.11 log2 enrichment (interaction score)
GGCUAGAACUAGUGGAUCCCCCGGCGCCCGGCGGCUCGAGCCCGGGUAAGUGAAAAUAGUCUGCAUGCCGCCGGGCGCCAUGCCUGCAGGUCGACUCUAGAAAACAUG,binding signal,PUM1 PUF domain R6-AWE,7.15 log2 enrichment (interaction score)
same,binding signal,PUM1 PUF domain R6-TFK,2.81 log2 enrichment (interaction score)
GGCUAGAACUAGUGGAUCCCCCGGCGCCCGGCGGCUCGAGCCCGGGUAAGUGUAAAUAGUCUGCAUGCCGCCGGGCGCCAUGCCUGCAGGUCGACUCUAGAAAACAUG,binding signal,PUM1 PUF domain R3-EWL,5.03 log2 enrichment (interaction score)
same,binding signal,PUM1 PUF domain R5-GIR,2.43 log2 enrichment (interaction score)
same,binding signal,PUM1 PUF domain R6-TFK,7.02 log2 enrichment (interaction score)
same,binding signal,PUM1 PUF domain R6-HFF,4.43 log2 enrichment (interaction score)
same,binding signal,PUM1 PUF domain R4-VLY,4.53 log2 enrichment (interaction score)
same,binding signal,PUM1 PUF domain R8-KHW,3.88 log2 enrichment (interaction score)
same,binding signal,PUM1 PUF domain R4-PFV,6.08 log2 enrichment (interaction score)
same,binding signal,PUM1 PUF domain R1-YMR,2.85 log2 enrichment (interaction score)
same,binding signal,PUM1 PUF domain R3-APA,2.14 log2 enrichment (interaction score)
same,binding signal,PUM1 PUF domain R5-IYG,4.13 log2 enrichment (interaction score)
GGCUAGAACUAGUGGAUCCCCCGGCGCCCGGCGGCUCGAGCCCGGGUAAGUGUACAUAGUCUGCAUGCCGCCGGGCGCCAUGCCUGCAGGUCGACUCUAGAAAACAUG,binding signal,PUM1 PUF domain R4-PFV,5.7 log2 enrichment (interaction score)
GGCUAGAACUAGUGGAUCCCCCGGCGCCCGGCGGCUCGAGCCCGGGUAAGUCUAAAUAGUCUGCAUGCCGCCGGGCGCCAUGCCUGCAGGUCGACUCUAGAAAACAUG,binding signal,PUM1 PUF domain R7-RKL,3.94 log2 enrichment (interaction score)
GGCUAGAACUAGUGGAUCCCCCGGCGCCCGGCGGCUCGAGCCCGGGUAAGUGUAAAUCGUCUGCAUGCCGCCGGGCGCCAUGCCUGCAGGUCGACUCUAGAAAACAUG,binding signal,PUM1 PUF domain R1-HFK,2.71 log2 enrichment (interaction score)
same,binding signal,PUM1 PUF domain R1-YMR,6.92 log2 enrichment (interaction score)
GGCUAGAACUAGUGGAUCCCCCGGCGCCCGGCGGCUCGAGCCCGGGUAAGUUUAAAUAGUCUGCAUGCCGCCGGGCGCCAUGCCUGCAGGUCGACUCUAGAAAACAUG,binding signal,PUM1 PUF domain R7-RKL,4.32 log2 enrichment (interaction score)
GGCUAGAACUAGUGGAUCCCCCGGCGCCCGGCGGCUCGAGCCCGGGUAAGUGUAAAAAGUCUGCAUGCCGCCGGGCGCCAUGCCUGCAGGUCGACUCUAGAAAACAUG,binding signal,PUM1 PUF domain R2-IWE,4.65 log2 enrichment (interaction score)
GGCUAGAACUAGUGGAUCCCCCGGCGCCCGGCGGCUCGAGCCCGGGUAAGCGUAAAUAGUCUGCAUGCCGCCGGGCGCCAUGCCUGCAGGUCGACUCUAGAAAACAUG,binding signal,PUM1 PUF domain R8-YYF,5.85 log2 enrichment (interaction score)
same,binding signal,PUM1 PUF domain R8-KHW,5.39 log2 enrichment (interaction score)
GGCUAGAACUAGUGGAUCCCCCGGCGCCCGGCGGCUCGAGCCCGGGUAAGUGUAUAUAGUCUGCAUGCCGCCGGGCGCCAUGCCUGCAGGUCGACUCUAGAAAACAUG,binding signal,PUM1 PUF domain R4-PFV,6.87 log2 enrichment (interaction score)
GGCUAGAACUAGUGGAUCCCCCGGCGCCCGGCGGCUCGAGCCCGGGUAAGUGUAAUUAGUCUGCAUGCCGCCGGGCGCCAUGCCUGCAGGUCGACUCUAGAAAACAUG,binding signal,PUM1 PUF domain R3-EWL,4.51 log2 enrichment (interaction score)
same,binding signal,PUM1 PUF domain R3-RRW,3.94 log2 enrichment (interaction score)
same,binding signal,PUM1 PUF domain R3-EFA,3.24 log2 enrichment (interaction score)
same,binding signal,PUM1 PUF domain R3-TSR,2.25 log2 enrichment (interaction score)
GGCUAGAACUAGUGGAUCCCCCGGCGCCCGGCGGCUCGAGCCCGGGUAAGUGUUAAUAGUCUGCAUGCCGCCGGGCGCCAUGCCUGCAGGUCGACUCUAGAAAACAUG,binding signal,PUM1 PUF domain R5-GIR,1.6 log2 enrichment (interaction score)
GGCUAGAACUAGUGGAUCCCCCGGCGCCCGGCGGCUCGAGCCCGGGUAAGUGUAAGUAGUCUGCAUGCCGCCGGGCGCCAUGCCUGCAGGUCGACUCUAGAAAACAUG,binding signal,PUM1 PUF domain R3-SGE,4.96 log2 enrichment (interaction score)
GGCUAGAACUAGUGGAUCCCCCGGCGCCCGGCGGCUCGAGCCCGGGUAAGUGUAAAUUGUCUGCAUGCCGCCGGGCGCCAUGCCUGCAGGUCGACUCUAGAAAACAUG,binding signal,PUM1 PUF domain R1-NLV,2.72 log2 enrichment (interaction score)
same,binding signal,PUM1 PUF domain R1-YMR,4.12 log2 enrichment (interaction score)
GGCUAGAACUAGUGGAUCCCCCGGCGCCCGGCGGCUCGAGCCCGGGUAAGUGUCAAUAGUCUGCAUGCCGCCGGGCGCCAUGCCUGCAGGUCGACUCUAGAAAACAUG,binding signal,PUM1 PUF domain R5-GIR,4.37 log2 enrichment (interaction score)
